The source of these data is article PMC7862700, “An all-to-all approach to the identification of sequence-specific readers for epigenetic DNA modifications on cytosine”.

What all share (experiment): DAPPL (digital affinity profiling via proximity ligation, sequencing); 10 mM Tris-HCl pH 7.5, 50 mM NaCl, 1 mM DTT, 4% glycerol, room temperature, 30 min; GST-TFs on glutathione beads, 16-mer random dsDNA library, 0.1% formaldehyde crosslink after washing; high values mean tight binding
Conditions in all cases: protein: recombinant; tags: N-terminal GST; dsDNA, one strand shown

The target of one test is T1, ERF (Homo sapiens, UniProt P50548 1-548).
T1 sequence: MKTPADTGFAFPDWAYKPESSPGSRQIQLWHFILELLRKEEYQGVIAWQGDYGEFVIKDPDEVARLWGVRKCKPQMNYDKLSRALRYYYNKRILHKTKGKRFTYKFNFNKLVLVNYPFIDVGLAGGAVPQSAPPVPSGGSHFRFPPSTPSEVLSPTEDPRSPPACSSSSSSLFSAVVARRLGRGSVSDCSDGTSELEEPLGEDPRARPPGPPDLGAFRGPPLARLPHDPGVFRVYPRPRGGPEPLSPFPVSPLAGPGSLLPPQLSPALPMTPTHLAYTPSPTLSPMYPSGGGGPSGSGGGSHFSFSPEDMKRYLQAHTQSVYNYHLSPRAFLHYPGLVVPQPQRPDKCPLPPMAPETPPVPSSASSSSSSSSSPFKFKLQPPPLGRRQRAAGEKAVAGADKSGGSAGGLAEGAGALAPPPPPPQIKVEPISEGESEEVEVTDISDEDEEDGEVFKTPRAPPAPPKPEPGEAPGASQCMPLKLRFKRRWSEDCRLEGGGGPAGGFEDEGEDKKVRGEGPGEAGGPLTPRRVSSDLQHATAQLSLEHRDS
In outline: (§1)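 Binding signal is defined as a hexamer's read frequency for one factor over its frequency for the tag-only sample. To obtain reads, GST-fused human transcription factors were expressed in yeast, captured on glutathione beads, barcoded with DNA and pooled with that sample. Pools met 200 nmole of a 16-mer random double-stranded DNA library in Tris/NaCl/DTT/glycerol buffer for 30 min at room temperature before washing, 0.1% formaldehyde crosslinking, proximity ligation (BsaI/T4 ligase, 1 h, 37 °C), PCR and Illumina NextSeq500 sequencing.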

The target of a further test is T2, ETV3L (Homo sapiens, UniProt Q6ZN32 1-361).
T2 sequence: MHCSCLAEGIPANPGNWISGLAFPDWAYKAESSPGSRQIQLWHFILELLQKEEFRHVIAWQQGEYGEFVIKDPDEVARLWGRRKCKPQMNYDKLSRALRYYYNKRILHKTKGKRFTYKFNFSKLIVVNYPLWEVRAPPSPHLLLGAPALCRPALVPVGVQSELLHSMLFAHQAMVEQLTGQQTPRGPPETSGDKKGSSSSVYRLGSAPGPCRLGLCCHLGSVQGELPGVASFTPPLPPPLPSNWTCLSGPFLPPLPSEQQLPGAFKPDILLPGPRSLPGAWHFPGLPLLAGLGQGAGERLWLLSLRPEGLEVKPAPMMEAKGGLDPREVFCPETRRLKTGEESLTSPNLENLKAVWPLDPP
In outline: as §1

The next test addresses T3, ETS2 (Homo sapiens, UniProt P15036 1-469).
T3 sequence: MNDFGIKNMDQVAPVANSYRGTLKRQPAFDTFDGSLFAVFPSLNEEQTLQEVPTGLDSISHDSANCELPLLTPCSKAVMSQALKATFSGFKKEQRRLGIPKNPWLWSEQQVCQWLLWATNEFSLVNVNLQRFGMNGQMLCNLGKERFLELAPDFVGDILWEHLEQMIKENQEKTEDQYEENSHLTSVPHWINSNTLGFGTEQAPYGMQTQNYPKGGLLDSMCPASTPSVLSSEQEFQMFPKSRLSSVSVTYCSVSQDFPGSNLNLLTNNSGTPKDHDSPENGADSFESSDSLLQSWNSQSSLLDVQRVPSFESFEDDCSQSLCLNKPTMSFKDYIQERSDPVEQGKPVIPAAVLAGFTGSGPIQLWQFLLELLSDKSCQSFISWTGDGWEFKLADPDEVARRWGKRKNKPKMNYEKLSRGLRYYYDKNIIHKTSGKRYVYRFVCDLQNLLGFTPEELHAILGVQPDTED
In outline: as §1

The target of the next test is T4, SPDEF (Homo sapiens, UniProt O95238 1-335).
T4 sequence: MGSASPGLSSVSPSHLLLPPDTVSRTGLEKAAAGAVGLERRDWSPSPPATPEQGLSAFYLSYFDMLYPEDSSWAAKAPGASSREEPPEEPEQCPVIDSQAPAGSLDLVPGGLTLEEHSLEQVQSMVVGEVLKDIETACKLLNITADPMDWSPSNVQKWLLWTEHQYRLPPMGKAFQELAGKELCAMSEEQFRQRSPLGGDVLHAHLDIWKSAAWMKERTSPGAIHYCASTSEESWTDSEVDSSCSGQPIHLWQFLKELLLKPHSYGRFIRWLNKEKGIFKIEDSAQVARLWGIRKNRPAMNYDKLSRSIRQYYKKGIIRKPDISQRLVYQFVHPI
In outline:
as §1

For a further test, the target named is T5, ETV7 (Homo sapiens, UniProt Q9Y603 1-341).
T5 sequence: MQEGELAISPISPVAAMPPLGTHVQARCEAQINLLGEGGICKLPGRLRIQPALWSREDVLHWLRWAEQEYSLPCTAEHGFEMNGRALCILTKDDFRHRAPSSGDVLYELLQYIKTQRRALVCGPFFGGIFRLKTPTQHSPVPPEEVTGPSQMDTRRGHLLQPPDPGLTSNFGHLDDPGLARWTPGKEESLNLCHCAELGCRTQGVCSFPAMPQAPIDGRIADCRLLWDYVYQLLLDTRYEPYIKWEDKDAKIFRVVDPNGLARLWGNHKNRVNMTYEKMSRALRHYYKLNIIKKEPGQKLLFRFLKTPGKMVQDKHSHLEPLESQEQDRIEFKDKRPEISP
In outline:
as §1

A further test has as its target T6, ELF5 (Homo sapiens, UniProt Q9UKW6-2 1-255).
T6 sequence: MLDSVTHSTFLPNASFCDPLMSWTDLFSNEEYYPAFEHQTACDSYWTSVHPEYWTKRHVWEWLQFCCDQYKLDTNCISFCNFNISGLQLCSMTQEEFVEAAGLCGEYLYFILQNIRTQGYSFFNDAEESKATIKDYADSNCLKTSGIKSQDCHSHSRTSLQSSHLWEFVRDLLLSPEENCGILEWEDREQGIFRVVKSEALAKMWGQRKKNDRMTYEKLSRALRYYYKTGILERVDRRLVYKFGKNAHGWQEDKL
In outline:
as §1

The target of a further test is T7, ETV3 (Homo sapiens, UniProt P41162-2 1-143).
T7 sequence: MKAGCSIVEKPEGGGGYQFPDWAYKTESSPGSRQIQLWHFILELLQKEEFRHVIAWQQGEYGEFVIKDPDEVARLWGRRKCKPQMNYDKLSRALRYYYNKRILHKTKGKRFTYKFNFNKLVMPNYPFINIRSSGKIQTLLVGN
In outline:
as §1

The target of a further test is ETV6 (Homo sapiens, UniProt P41212 1-452). In outline: as §1
Sequence of ETV6 (P41212 whole entry): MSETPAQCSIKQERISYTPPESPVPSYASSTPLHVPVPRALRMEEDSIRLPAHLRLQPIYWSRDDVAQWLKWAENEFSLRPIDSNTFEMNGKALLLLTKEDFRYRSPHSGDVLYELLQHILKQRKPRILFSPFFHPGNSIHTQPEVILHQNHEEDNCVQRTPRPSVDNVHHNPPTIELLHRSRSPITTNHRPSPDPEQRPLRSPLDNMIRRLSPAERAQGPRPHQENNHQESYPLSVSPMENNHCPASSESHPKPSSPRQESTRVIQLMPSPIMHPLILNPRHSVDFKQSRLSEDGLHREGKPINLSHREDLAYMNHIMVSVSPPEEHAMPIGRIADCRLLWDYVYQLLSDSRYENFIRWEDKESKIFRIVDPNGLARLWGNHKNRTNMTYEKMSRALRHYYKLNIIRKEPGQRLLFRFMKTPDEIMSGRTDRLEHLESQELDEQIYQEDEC

For ACGATA, the binding signal with ERF was 1.2 fold enrichment (6-mer frequency, TF over GST control); with ETV3L, 1.18 fold enrichment (6-mer frequency, TF over GST control); with ETS2, 1.25 fold enrichment (6-mer frequency, TF over GST control); in the test with SPDEF, 1.13 fold enrichment (6-mer frequency, TF over GST control); with ETV7, 1.22 fold enrichment (6-mer frequency, TF over GST control); in the test with ELF5, 1.09 fold enrichment (6-mer frequency, TF over GST control). The binding signal with ETV3 was 1.13 fold enrichment (6-mer frequency, TF over GST control); in the test with ETV6 it was 1.18 fold enrichment (6-mer frequency, TF over GST control).

Consider ACCTCC, for which the binding signal with ERF is 1.35 fold enrichment (6-mer frequency, TF over GST control); in the test with ETV3L it was 1.49 fold enrichment (6-mer frequency, TF over GST control); in the test with ETS2, 1.41 fold enrichment (6-mer frequency, TF over GST control); in the test with SPDEF it was 1.5 fold enrichment (6-mer frequency, TF over GST control); in the test with ETV7 it was 1.4 fold enrichment (6-mer frequency, TF over GST control); in the test with ELF5, 1.49 fold enrichment (6-mer frequency, TF over GST control). Also, the binding signal is 1.33 fold enrichment (6-mer frequency, TF over GST control) with ETV3 and 1.4 fold enrichment (6-mer frequency, TF over GST control) in the test with ETV6.

Take AATCAT: the binding signal with ERF was 1.18 fold enrichment (6-mer frequency, TF over GST control); with ETV3L, 1.18 fold enrichment (6-mer frequency, TF over GST control); with ETS2, 1.11 fold enrichment (6-mer frequency, TF over GST control); with SPDEF, 1.07 fold enrichment (6-mer frequency, TF over GST control); with ETV7, 1.04 fold enrichment (6-mer frequency, TF over GST control); in the test with ELF5, 1.18 fold enrichment (6-mer frequency, TF over GST control). The binding signal is 1.12 fold enrichment (6-mer frequency, TF over GST control) in the test with ETV3 and 1.16 fold enrichment (6-mer frequency, TF over GST control) in the test with ETV6.

Take CTTTCG: the binding signal with ERF is 1.23 fold enrichment (6-mer frequency, TF over GST control); with ETV3L it was 1.29 fold enrichment (6-mer frequency, TF over GST control); with ETS2, 1.32 fold enrichment (6-mer frequency, TF over GST control); with SPDEF, 1.22 fold enrichment (6-mer frequency, TF over GST control); with ETV7 it was 1.3 fold enrichment (6-mer frequency, TF over GST control); with ELF5, 1.26 fold enrichment (6-mer frequency, TF over GST control). Further, the binding signal with ETV3 was 1.16 fold enrichment (6-mer frequency, TF over GST control); in the test with ETV6 it was 1.23 fold enrichment (6-mer frequency, TF over GST control).

In the case of GGTTTC, the binding signal was 1.49 fold enrichment (6-mer frequency, TF over GST control) with ERF; 1.52 fold enrichment (6-mer frequency, TF over GST control) in the test with ETV3L; 1.52 fold enrichment (6-mer frequency, TF over GST control) with ETS2; 1.55 fold enrichment (6-mer frequency, TF over GST control) with SPDEF; 1.38 fold enrichment (6-mer frequency, TF over GST control) with ETV7; 1.52 fold enrichment (6-mer frequency, TF over GST control) in the test with ELF5. The binding signal in the test with ETV3 was 1.46 fold enrichment (6-mer frequency, TF over GST control); with ETV6 it was 1.51 fold enrichment (6-mer frequency, TF over GST control).

Consider TTTCTG, for which the binding signal in the test with ERF is 1.44 fold enrichment (6-mer frequency, TF over GST control); in the test with ETV3L, 1.29 fold enrichment (6-mer frequency, TF over GST control); with ETS2, 1.37 fold enrichment (6-mer frequency, TF over GST control); with SPDEF, 1.46 fold enrichment (6-mer frequency, TF over GST control); with ETV7, 1.39 fold enrichment (6-mer frequency, TF over GST control); with ELF5, 1.42 fold enrichment (6-mer frequency, TF over GST control). For the same sequence, the binding signal with ETV3 is 1.3 fold enrichment (6-mer frequency, TF over GST control); with ETV6, 1.46 fold enrichment (6-mer frequency, TF over GST control).

CTGCGT: the binding signal is 1.13 fold enrichment (6-mer frequency, TF over GST control) in the test with ERF; 1.16 fold enrichment (6-mer frequency, TF over GST control) with ETV3L; 1.15 fold enrichment (6-mer frequency, TF over GST control) in the test with ETS2; 1.2 fold enrichment (6-mer frequency, TF over GST control) with SPDEF; 1.23 fold enrichment (6-mer frequency, TF over GST control) with ETV7; 1.11 fold enrichment (6-mer frequency, TF over GST control) with ELF5. Further, the binding signal was 1.13 fold enrichment (6-mer frequency, TF over GST control) in the test with ETV3 and 1.02 fold enrichment (6-mer frequency, TF over GST control) with ETV6.
